Data published in PubChem BioAssay.
Records with an inconclusive call do not appear. Activity calls are given as the source filed them. The limit is not given here; nearly all actives have AC50 up to about 26 µM.

assay: viability loss in pontine glioma line – cell-based, SU-DIPG-XXV, MIPE5.0, CellTiter-Glo, qHTS, dose response (AID 1347065); conditions: CellTiter-Glo ATP luminescence;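 also: cells exposed to compound for 48 hours before ATP readout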

| SMILES | AC50 | outcome |
| --- | --- | --- |
| COCCCc1sc(-c2ccccc2)nc1C(=O)Nc1ccccc1-c1nc2cc(CN3CCCC3)cnc2s1 | 12.9 µM (active) | – |
| Cc1ccc(-n2c(C)cc(-c3nnc4n3CCCCC4)c2C)cc1 | 20.9 µM (active) | – |
| N#Cc1ccc(-c2c(-c3ncn[nH]3)sc(N3CCOCC3)c2C#N)c(F)c1 | 1.48 µM (active) | – |
| O=C(NC[C@H](O)CN1CCc2ccccc2C1)c1ccnc(NC2CCC2)c1 | – | inactive |
| C=CC(=O)Nc1cccc(Sc2nc(Nc3ccc(N4CCN(C)CC4)cc3)ncc2Cl)c1 | 1.48 µM (active) | – |
| CCS(=O)(=O)Nc1ccc(Oc2ccc(F)cc2F)c(-c2cn(C)c(=O)c3[nH]ccc23)c1 | 2.95 µM (active) | – |
| CN(C)c1cc(NC(=O)CNC(C)(C)C)c(O)c2c1C[C@H]1C[C@H]3[C@H](N(C)C)C(=O)C(C(N)=O)=C(O)[C@]3(O)C(=O)C1=C2O | – | inactive |
| Cc1cc(O)c(-c2ccc([C@@H](C)CN(C)C)cc2)c2c1[nH]c(=O)c1sccc12 | 0.332 µM (active) | – |
| Nc1nccc2c1ncn2[C@@H]1C=C(CO)[C@@H](O)[C@H]1O | – | inactive |
| CONC(=O)Nc1ccc(-c2sc3c(c2CN(C)C)c(=O)n(-c2ccc(OC)nn2)c(=O)n3Cc2c(F)cccc2F)cc1 | – | inactive |
| Cc1c(C(=O)Nc2ccc(Oc3ccnc4[nH]cc(-c5ccccc5)c34)c(F)c2)c(=O)n(-c2ccc(F)cc2)n1C | 5.25 µM (active) | – |
| NC(=S)N/N=C/c1ncccc1N | 16.6 µM (active) | – |
| Cc1cc(C(=O)Nc2cc(Oc3ccc4nc(NC(=O)C5CC5)cn4n3)ccc2C)n(C)n1 | 5.9 µM (active) | – |
| CCNCCc1ccc(CN(CC)c2cc(OC)ccc2[C@@H]2CCc3cc(O)ccc3C2)cc1 | 8.33 µM (active) | – |
| CC1(C(=O)O)CCC2(C)CCC3(C)C(=CC(=O)C4C5(C)CCC(OC6OC(C(=O)O)C(O)C(O)C6OC6OC(C(=O)O)C(O)C(O)C6O)C(C)(C)C5CCC43C)C2C1 (stereo not given) | – | inactive |
| COC1(c2sc3c(N4CCOCC4)nc(-c4cnc(N)nc4)nc3c2C)COC1 | 0.132 µM (active) | – |
| C=Cc1cc(O)cc2nc(-c3ccc(O)c(F)c3)oc12 | – | inactive |
| O=C1OC(COc2ccccc2[N+](=O)[O-])CC1Cc1ccccc1 (stereo not given) | – | inactive |

| SMILES | AC50 | outcome |
| --- | --- | --- |
| CN(C)N(C)C(=O)[C@@]1(Cc2ccccc2)CCCN(C(=O)[C@@H](Cc2c[nH]c3ccccc23)NC(=O)C(C)(C)N)C1 | – | inactive |
| CC(C)n1c(=O)cc(N[C@@H](C)c2ccccc2)[nH]c1=O | 10.5 µM (active) | – |
| C[C@@H](C(=O)Nc1ccc(Cl)cc1)C1CCC(c2ccnc3ccc(F)cc23)CC1 (stereo not given in full) | – | inactive |
| NC(=O)c1cccc(-c2cc(Nc3ccc(OC(F)(F)F)cc3)ncn2)c1 | 20.9 µM (active) | – |
| CC1(C)CCC2(CC1)N[C@@H](C(=O)N[C@@H]1CC[C@@H](C(N)=O)OC1)[C@H](c1ccnc(Cl)c1F)[C@]21C(=O)Nc2cc(Cl)ccc21 | 16 µM (active) | – |
| CCS(=O)(=O)N1CCN(c2ccc(Nc3ncc(C(N)=O)c(NC4CC4)n3)cc2)CC1 | 11.8 µM (active) | – |
| Cc1c(NC(=O)c2cc(C(N)=O)nc3cc(F)ccc23)c(C(F)(F)F)nn1Cc1ccc(C(C)(C)C)cc1 | 20.9 µM (active) | – |
| Cc1ccc(S(=O)(=O)Nc2cc(C(F)(F)F)ccc2C(=O)Nc2nc(-c3ccccc3)cs2)cc1 | 3.72 µM (active) | – |
| O=C(Cc1cccc(OC(F)(F)F)c1)Nc1ccc(CCCCc2nnc(NC(=O)Cc3ccccn3)s2)nn1 | 14.8 µM (active) | – |
| c1ccc(CNCc2ccc(CN3CCCNCCNCCCNCC3)cc2)nc1 | – | inactive |
| CCN1C(=O)CNc2ncc(-c3ccc(-c4ncn[nH]4)nc3C)nc21 | 1.48 µM (active) | – |
| Cc1ccc(NC(=O)[C@H]2CCCN(C(=O)c3c(C)cccc3F)[C@H]2c2ccc(NC3CCCC3)cc2)cc1C(F)(F)F | – | inactive |
| NC(=O)c1cnc(N[C@@H]2CCCC[C@@H]2N)nc1Nc1cccc(-n2nccn2)c1 | 5.25 µM (active) | – |
| CN[C@@H](C)C(=O)N[C@H](C(=O)N1CCC[C@H]1C(=O)Nc1snnc1-c1ccccc1)C1CCCCC1 | – | inactive |
| COCc1c(-c2ccc(NC(=O)Nc3cc(C(F)(F)F)ccc3F)c(F)c2)c2c(N)ncnn2c1CN1CCOCC1 | 0.186 µM (active) | – |
| COc1ccc(-n2cnc3cc(C(=O)N4CCCCC4)ccc32)cc1 | – | inactive |
| O=C(NO)c1cnc(NC2(c3ccccc3)CC2)nc1 | 2.95 µM (active) | – |
